Assay [1] is described as follows: binders of probe aFSTL3 on microarray, primary screen, stem cell growth factor project, biochemical, small-molecule microarray, fluorescence 635/667 (AID 1064).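 Also: measures binding of the biotinylated anti-FSTL3 antibody to printed compounds.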 The following applies: higher = more signal.
Assay [2] in a line: binders from COS7 lysate, DM2A8 probe, primary screen, torsin A project, cell lysate, small-molecule microarray, fluorescence 635/667 (AID 1065). Particulars: higher = more signal, COS7 lysate expressing mutant human TOR1A.
The nature of assay [3]: binders of probe aFGF2 on microarray, primary screen, stem cell growth factor project, biochemical, small-molecule microarray, fluorescence 635/667 (AID 1067).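 Also: measures binding of biotinylated aFGF2 protein to printed compounds on slides; z-score merges feature fluorescence and signal-to-noise across triplicate slides.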 Particulars: higher = more signal.
The nature of assay [4]: binders of probe aFGF10 on microarray, primary screen, stem cell growth factor project, biochemical, small-molecule microarray, fluorescence 635/667 (AID 1071).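 Also: score merges 667 nm spot intensity and signal to noise from triplicate slides.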 Particulars: higher = more signal.
For assay [5], the target named is Neurogenic locus notch homolog protein 2 (Homo sapiens) (UniProt Q04721). Nature of the assay: Notch2 binders on small-molecule microarrays, primary screen, biochemical, small-molecule microarray, 635 nm fluorescence, stem cell growth factors (AID 1073). Particulars: Notch2 binding, higher = more signal.
Chain of Neurogenic locus notch homolog protein 2 (Homo sapiens) (Q04721 whole entry, looked up, canonical isoform): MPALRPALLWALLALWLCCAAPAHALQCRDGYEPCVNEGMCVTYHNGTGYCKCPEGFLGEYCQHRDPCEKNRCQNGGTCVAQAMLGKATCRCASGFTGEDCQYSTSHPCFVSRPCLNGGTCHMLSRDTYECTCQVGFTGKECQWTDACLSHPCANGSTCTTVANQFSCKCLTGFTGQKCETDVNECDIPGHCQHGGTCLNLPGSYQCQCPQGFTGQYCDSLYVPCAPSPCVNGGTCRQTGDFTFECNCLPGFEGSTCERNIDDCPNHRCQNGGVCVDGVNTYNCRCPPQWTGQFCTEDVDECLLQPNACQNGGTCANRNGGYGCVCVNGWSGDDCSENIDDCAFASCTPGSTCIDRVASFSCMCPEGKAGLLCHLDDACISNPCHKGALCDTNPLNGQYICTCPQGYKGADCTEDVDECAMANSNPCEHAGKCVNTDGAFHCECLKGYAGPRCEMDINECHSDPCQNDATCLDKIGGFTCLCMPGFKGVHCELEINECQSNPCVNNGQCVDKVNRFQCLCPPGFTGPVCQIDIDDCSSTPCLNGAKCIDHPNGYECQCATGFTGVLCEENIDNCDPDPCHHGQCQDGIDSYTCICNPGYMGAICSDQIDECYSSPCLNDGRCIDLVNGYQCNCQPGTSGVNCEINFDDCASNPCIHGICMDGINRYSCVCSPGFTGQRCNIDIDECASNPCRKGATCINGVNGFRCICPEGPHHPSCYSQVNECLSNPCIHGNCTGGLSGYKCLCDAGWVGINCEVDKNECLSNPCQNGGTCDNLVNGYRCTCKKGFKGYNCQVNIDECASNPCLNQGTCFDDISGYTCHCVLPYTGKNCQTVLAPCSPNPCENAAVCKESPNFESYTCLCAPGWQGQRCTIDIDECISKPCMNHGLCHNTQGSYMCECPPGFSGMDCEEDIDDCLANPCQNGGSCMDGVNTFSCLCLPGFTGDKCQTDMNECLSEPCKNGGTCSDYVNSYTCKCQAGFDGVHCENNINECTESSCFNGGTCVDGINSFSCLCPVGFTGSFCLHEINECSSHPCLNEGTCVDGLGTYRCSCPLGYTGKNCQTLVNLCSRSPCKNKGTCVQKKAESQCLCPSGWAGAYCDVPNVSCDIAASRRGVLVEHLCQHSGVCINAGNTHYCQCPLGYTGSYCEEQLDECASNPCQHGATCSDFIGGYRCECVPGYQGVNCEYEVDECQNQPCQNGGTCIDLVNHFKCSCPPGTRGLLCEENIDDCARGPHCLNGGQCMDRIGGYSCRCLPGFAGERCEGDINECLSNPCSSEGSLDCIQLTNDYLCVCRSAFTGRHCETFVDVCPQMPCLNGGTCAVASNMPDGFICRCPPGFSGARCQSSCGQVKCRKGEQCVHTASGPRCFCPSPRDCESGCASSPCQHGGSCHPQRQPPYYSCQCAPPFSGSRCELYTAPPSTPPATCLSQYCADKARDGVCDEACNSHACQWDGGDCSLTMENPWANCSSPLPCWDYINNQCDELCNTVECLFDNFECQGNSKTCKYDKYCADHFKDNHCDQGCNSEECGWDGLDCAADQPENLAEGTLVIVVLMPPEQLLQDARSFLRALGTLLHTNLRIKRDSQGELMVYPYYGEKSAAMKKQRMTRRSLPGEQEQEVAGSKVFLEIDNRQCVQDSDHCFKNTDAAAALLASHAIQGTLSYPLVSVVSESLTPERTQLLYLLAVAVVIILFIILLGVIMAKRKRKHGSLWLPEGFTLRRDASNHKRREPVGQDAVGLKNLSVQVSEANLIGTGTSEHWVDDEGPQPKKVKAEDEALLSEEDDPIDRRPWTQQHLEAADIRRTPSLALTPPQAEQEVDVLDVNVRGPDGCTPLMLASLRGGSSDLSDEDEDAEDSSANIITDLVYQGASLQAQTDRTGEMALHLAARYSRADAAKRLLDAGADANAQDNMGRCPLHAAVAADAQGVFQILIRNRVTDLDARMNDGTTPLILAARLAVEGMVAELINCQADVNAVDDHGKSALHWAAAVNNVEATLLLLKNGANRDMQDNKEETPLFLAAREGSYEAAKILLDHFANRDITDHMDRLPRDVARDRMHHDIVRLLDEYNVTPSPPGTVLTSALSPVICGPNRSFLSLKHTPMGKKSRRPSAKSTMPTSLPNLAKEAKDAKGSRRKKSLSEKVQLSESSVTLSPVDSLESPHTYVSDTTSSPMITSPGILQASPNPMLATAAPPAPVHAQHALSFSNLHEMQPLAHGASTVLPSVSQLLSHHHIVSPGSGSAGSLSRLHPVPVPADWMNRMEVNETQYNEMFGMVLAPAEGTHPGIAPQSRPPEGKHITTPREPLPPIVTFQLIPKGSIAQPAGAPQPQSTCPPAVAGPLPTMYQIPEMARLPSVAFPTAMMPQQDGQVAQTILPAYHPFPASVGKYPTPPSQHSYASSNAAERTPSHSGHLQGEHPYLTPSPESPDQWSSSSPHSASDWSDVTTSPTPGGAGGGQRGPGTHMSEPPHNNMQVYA
In assay [6] the target is Pro-neuregulin-1, membrane-bound isoform (Homo sapiens) (UniProt Q02297). The experiment in a line: NRG1 binders on small-molecule microarrays, primary screen, psychiatric disease protein project, biochemical, small-molecule microarray, fluorescence 635/667 (AID 1075).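 Also: score combines 667 nm spot fluorescence with signal to noise.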 Particulars: NRG1 binding, 635 nm fluorescence, higher = more signal.
Chain of Pro-neuregulin-1, membrane-bound isoform (Homo sapiens) (Q02297 whole entry, looked up, the tested form may be a part, canonical isoform): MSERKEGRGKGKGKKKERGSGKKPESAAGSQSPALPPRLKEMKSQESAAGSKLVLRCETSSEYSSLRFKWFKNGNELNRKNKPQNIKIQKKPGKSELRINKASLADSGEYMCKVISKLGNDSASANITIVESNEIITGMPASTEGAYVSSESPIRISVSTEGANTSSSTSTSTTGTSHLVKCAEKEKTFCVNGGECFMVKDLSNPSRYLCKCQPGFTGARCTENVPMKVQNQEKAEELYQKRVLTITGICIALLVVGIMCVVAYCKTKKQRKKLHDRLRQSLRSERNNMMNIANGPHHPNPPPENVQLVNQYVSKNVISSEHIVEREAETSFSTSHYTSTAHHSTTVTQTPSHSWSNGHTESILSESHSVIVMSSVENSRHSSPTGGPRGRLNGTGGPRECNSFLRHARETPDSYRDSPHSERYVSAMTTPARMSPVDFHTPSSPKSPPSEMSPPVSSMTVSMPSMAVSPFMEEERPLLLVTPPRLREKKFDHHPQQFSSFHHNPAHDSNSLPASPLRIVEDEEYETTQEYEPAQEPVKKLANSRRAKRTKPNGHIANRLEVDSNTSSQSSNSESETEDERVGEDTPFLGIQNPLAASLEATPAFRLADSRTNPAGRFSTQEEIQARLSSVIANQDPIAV
Assay [7] concerns Neuregulin-1 EGF-like domain. Nature of the assay: binders of neuregulin-1 EGF-like domain, primary screen, biochemical, small-molecule microarray, 635 nm fluorescence (AID 1081).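 Also: binding of the protein to compounds printed on small-molecule microarray slides.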 The following applies: small-molecule microarray binding, higher = more signal.
The nature of assay [8]: FRG1 promoter luciferase signal modulators, primary screen, FRG1 inhibition for FSHD, cell-based, C2C12 myotubes, firefly/Renilla luciferase, luminescence (AID 1084). The following applies: higher = more signal, called active from +8 up or from −8 down.
Assay [9] can be described thus: binders of probe aFST on microarray, primary screen, stem cell growth factor project, biochemical, small-molecule microarray, fluorescence 635/667 (AID 1086).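 Also: score merges 667 nm fluorescence with signal-to-noise of each printed compound spot.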 Particulars: higher = more signal.
Assay [10] in a line: binders of probe aHhip on microarray, primary screen, stem cell growth factor project, biochemical, small-molecule microarray, fluorescence 635/667 (AID 1087).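 Also: score merges spot fluorescence at 667nm with spot signal to noise ratio.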 Particulars: higher = more signal.

Calls of active or inactive are those of the source.

Consider `O=C1NC(=O)C2C1C=CC(C(O)CCc1ccccc1)N2Nc1ccc(Cl)cc1Cl` (stereo not given), for which the composite z-score in assay [1] was 1.18; in assay [2] it was 1.42; in assay [3] it was 0.153; in [4] it was 0.229; in assay [5], 1.39; in assay [6] it was 1.34. The composite z-score in [7] amounted to 1.1; in assay [9], 1.55; in assay [10] it was 0.011. In addition, in assay [8], the z-score is 1.19 (inactive).
In the case of `O=C(NCC(F)(F)F)[C@@H]1c2ccccc2C(=O)N(Cc2ccccc2C(F)(F)F)[C@H]1c1ccc(CO)cc1`, the composite z-score in [1] is 0.597; in assay [2] it was -0.0704; in [3], -0.156; in [4], 0.424; in assay [5], -0.169; in assay [6], 0.997. In addition, the composite z-score was 1.3 in [7], -0.181 in assay [9] and 0.113 in assay [10]. For the same compound, the z-score in assay [8] is -1.49 (inactive).
On to `CO[C@H]1O[C@H](CO)[C@@H](OC(=O)Nc2ccccc2-c2ccccc2)[C@H](OC(=O)Nc2ccc3c(c2)OCO3)[C@H]1OC(=O)Nc1ccc2c(c1)OCO2`, for which the composite z-score in [1] was -0.0811; in [2], 0.866; in assay [3], 0.0555; in assay [4], 0.937; in [5] it was 1.47; in [6], 1.72. Further, the composite z-score in assay [7] is 1.35; in assay [9] it was 0.601; in [10], -0.0618. For the same compound, the z-score in assay [8] is 4.93 (inactive).
In the case of `C=C(COC)C(=O)CC[C@@H](OC(=O)c1cccnc1)c1ccc(OCCO)cc1`, the composite z-score in [1] was 0.193; in [2] it was 0.112; in assay [3] it was -0.172; in [4] it was 0.182; in assay [5], 1.02; in assay [6], 0.403. The composite z-score in assay [7] is 1.49; in [9], 0.343; in assay [10], -0.0237. The z-score in [8] was -1.32 (inactive).
Take `CC(C)[Si](C#CCCCC#N)(O[C@H](c1ccccc1)c1cn([C@H](CO)Cc2ccccc2)nn1)C(C)C`: the composite z-score is -0.436 in assay [1]; 1.22 in assay [2]; -0.168 in assay [3]; 0.202 in assay [4]; 0.873 in assay [5]; 1.44 in assay [6]. In addition, the results for the composite z-score in assay [7], in [9] and in assay [10] were 1.21, -0.337 and 0.0373, respectively. In addition, the z-score in [8] was -0.325 (inactive).
With `COCCOC(=O)N1C(=O)[C@@]2(c3cc(C#CC4=CCCCC4)ccc31)[C@H](c1ccccc1OCCO)N1[C@H](c3ccccc3)[C@H](c3ccccc3)OC(=O)[C@H]1[C@@H]2C(=O)N1CCCCCCC1`, the composite z-score in assay [1] amounted to 0.493; in [2], 0.107; in assay [3], 0.0829; in [4] it was 0.61; in [5], 1.1; in assay [6], 0.382. Further, the composite z-score is 1.29 in assay [7], 0.497 in [9] and -0.972 in assay [10]. Moreover, in assay [8], the z-score was -0.639 (inactive).
Consider `C=CCC(OC(C)=O)[C@@H]1[C@@H](N(Cc2ccc(-c3cccc(C(F)(F)F)c3)o2)C(=O)c2ccc(C)cc2)c2cc(OCCCO)ccc2N1C(=O)c1ccc2ccccc2c1` (stereo not given in full), for which the composite z-score was -0.302 in [1]; 0.462 in assay [2]; 0.0002 in assay [3]; 0.298 in assay [4]; -0.204 in [5]; -0.0678 in assay [6]. Besides, the composite z-score in [7] was 0.273; in assay [9] it was 0.0494; in assay [10], 0.0749. For the same compound, the z-score in assay [8] is 0.0925 (inactive).
In the case of `COc1ccc([Si](C)(C)[C@H]2[C@H](CC(=O)N(CCO)Cc3ccccc3)O[C@@]3(C(=O)N(Cc4cccc(N5CCOC5=O)c4)c4ccccc43)[C@@H]2C)cc1`, the composite z-score is -0.243 in [1]; 0.635 in assay [2]; -0.0737 in assay [3]; 0.171 in [4]; 0.0078 in assay [5]; 1.2 in assay [6]. In addition, the results for the composite z-score in assay [7], in [9] and in assay [10] were 0.974, -0.0174 and 0.176, respectively. For the same compound, the z-score in assay [8] is -0.551 (inactive).
For `COCCOC(=O)N1C(=O)[C@@]2(c3cc(C#CCC(C(=O)OC)C(=O)OC)ccc31)[C@H](C(=O)N1CCc3cc(OC)c(OC)cc3C1)[C@H]1C(=O)O[C@H](c3ccccc3)[C@H](c3ccccc3)N1[C@@H]2c1ccc(OCCO)cc1`, the composite z-score was -0.63 in assay [1]; 0.527 in [2]; -0.0099 in assay [3]; 0.411 in assay [4]; 1.31 in assay [5]; 1.07 in [6]. The figures for the composite z-score in [7], in [9] and in [10] were 1.31, 0.479 and 0.0749, respectively. Besides, in assay [8], the z-score was 1.08 (inactive).
Turning to `O=C1O[C@H](c2ccccc2)[C@H](c2ccccc2)N2[C@H]1[C@@H](C(=O)Nc1nc3ccccc3s1)[C@]1(C(=O)Nc3ccc(C#CCCO)cc31)[C@H]2c1ccc(O)cc1`, the composite z-score in assay [1] was -0.309; in assay [2], 0.931; in assay [3], -0.0074; in assay [4], 1.01; in assay [5], 0.947; in assay [6] it was 1.2. Further, the composite z-score was 1.27 in assay [7], 0.652 in assay [9] and -0.0581 in [10]. Also, the z-score in [8] was 0.912 (inactive).
Regarding `CCC[C@@H]1C[C@@]1(CCC)[C@@H](NC(=O)OCc1ccccc1)c1ccc(-c2ccccc2)cc1`, the composite z-score in assay [1] was 0.49; in assay [2], -0.602; in assay [3], 0.0572; in [4] it was -0.68; in assay [5], -0.527; in assay [6], -0.271. Also, the results for the composite z-score in [7], in assay [9] and in [10] were -0.76, -0.294 and 3.09, respectively. Moreover, in assay [8], the z-score is -1.93 (inactive).
As to `CN(C)C(=O)[C@@]1(Cc2ccccc2CN=[N+]=[N-])N=C(c2ccc(OCCCO)cc2)O[C@H]1c1ccccc1CN=[N+]=[N-]`, the composite z-score in [1] is 0.262; in assay [2] it was -0.159; in [3], 0.222; in assay [4], 0.776; in assay [5], 1.52; in assay [6], 1.64. For the same compound, the values for the composite z-score in assay [7], in [9] and in [10] were 1.29, 0.457 and -0.388, respectively. Also, the z-score in assay [8] is -4.01 (inactive).
As to `C=C(/C(=C/C[C@H](OC(=O)c1ccncc1)c1ccc(CO)o1)c1cc(C(=O)OC)ccc1OC)C(C)C`, the composite z-score in assay [1] is -0.259; in assay [2] it was 0.816; in assay [3] it was -0.0097; in [4], 1.08; in assay [5] it was 0.238; in [6], 0.928. Also, the composite z-score was found to be 1.23 in [7], 0.201 in assay [9] and 0.113 in assay [10]. The z-score in assay [8] is -0.918 (inactive).
In the case of `CN1C(=O)C2C=CC(C(O)COCc3ccccc3)N(N(c3ccccc3)c3ccccc3)C2C1=O` (stereo not given), the composite z-score in assay [1] is 0.0199; in assay [2] it was -0.177; in assay [3], 0.0472; in [4] it was 0.631; in assay [5] it was 1.55; in assay [6], 1.29. Also, the composite z-score in assay [7] was 1.03; in assay [9], 1.1; in assay [10], -0.0563. The z-score in assay [8] is 0.0958 (inactive).
On to `C=CCOC(=O)[C@H]1[C@@H]2C(=O)O[C@@H](c3ccccc3)[C@@H](c3ccccc3)N2[C@@H](c2ccc(OCCOC(=O)[C@H]3C[C@H]4C(=O)N[C@@H](CC(C)C)C(=O)N4[C@H]3c3cccc(OCCO)c3)cc2)[C@]12C(=O)Nc1ccc(I)cc12`, for which the composite z-score is -0.475 in assay [1]; 0.178 in assay [2]; -0.0442 in assay [3]; 0.823 in assay [4]; 0.919 in assay [5]; -0.403 in [6]. For the same compound, the composite z-score in assay [7] came out at 1.17; in assay [9], 0.157; in assay [10], 0.0373. In addition, the z-score in assay [8] is 0.842 (inactive).
Consider `COC(=O)[C@@]1(Cc2ccccc2)[C@@H]2C(=CC(=O)[C@H]2CC(=O)C(=O)N(C)C)CN1C(=O)c1ccccc1`, for which the composite z-score in [1] is 0.152; in [2], -0.0069; in assay [3], 0.305; in assay [4], 1.21; in [5] it was 1.39; in [6], 1.98. Further, the composite z-score was determined as 1.32 in [7], 0.962 in assay [9] and 0.113 in assay [10]. Moreover, the z-score in assay [8] was -1.26 (inactive).

The values are drawn from PubChem BioAssay.
